# From PubChem BioAssay AID2685 (National Center for Advancing Translational Sciences (NCATS), 2010)
# Among all 320,000 compounds or so, about 2,100 (0.66%) were called active. Another 53% or so got no clear call; they are omitted. The sample holds actives, similar compounds and a random draw of the others, so the mix is not that of the screen. The call rests on the fitted dose curve; in most records, active means well fitted inhibition curve with a large enough effect in the signal ratio, with a control signal flat (not every such curve was filed as active); inconclusive means small, poorly fitted or top-dose-only effect, or effect the other way, or a change in a side signal; inactive means flat fitted curve, though single readings scatter; the % refers to the signal ratio.
# Assay: qHTS Assay for Lipid Storage Modulators in Drosophila S3 Cells;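 on cell number change: cells counted by Cell Tracker Red CMTPX staining in the red channel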
# Settings: BODIPY lipid droplet fluorescence, 18-24 h, cells fed with added oleic acid; cell number change: measured here: cell count max response; series mostly up to 46.1 µM
# Method in brief: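 Drosophila S3 cells loaded with oleic acid (400 uM, as added) and compounds at several concentrations; lipid droplets imaged by 488-nm laser-scanning cytometry, 500–530 nm intensity and object ratio to cell channel. Percent activity normalized to 20 uM Triacsin C.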
# Potency means the concentration at half of the fitted maximal effect.
Structure (SMILES),Potency,cell number change [%],outcome
Cc1ccc(COc2cccc(/C=N/NC(=O)c3nnn(-c4nonc4N)c3C)c2)cc1,20.6 µM (active),50,
Cc1ccccc1OC(=O)CCC(=O)OCCCC(F)(F)C(F)(F)F,29.1 µM (active),10.2,
O=C(COC(=O)c1cc2ccccc2o1)NCc1ccco1,0.206 µM (active),-22.2,
COc1cc(CN2CCC(Cc3ccccc3)CC2)c([N+](=O)[O-])cc1OC,inactive,21.3,
Cc1cccc(C2NC(c3cccc(C)c3)C([N+](=O)[O-])C(C)(C)C2[N+](=O)[O-])c1 (stereo not given),5.17 µM (active),3.3,
CN(CC(=O)OCC(N)=O)S(=O)(=O)c1ccc(Cl)cc1,inactive,-16.4,
Cc1sc2nc(COC(=O)c3ccc(N4CCCC4)c([N+](=O)[O-])c3)[nH]c(=O)c2c1C,inactive,5.98,
Cc1ccc(S(=O)(=O)Nc2ccc(-n3cnnn3)cc2)cc1,inactive,12.5,
CC(=O)N(C)c1ccc(NC(=O)c2ccc([N+](=O)[O-])cc2Cl)cc1,inactive,1.5,
CC(=O)NC12CC3CC(C1)CC(C(=O)Nc1nc4c(C)cccc4s1)(C3)C2,5.8 µM (active),-14.2,
CCOc1ccc(S(=O)(=O)N2CCN(C(=O)c3cc(C4CC4)nn3-c3ccccc3)CC2)cc1,inactive,-18,
COc1ccccc1-c1nc(S(=O)(=O)c2ccccc2)c(N2CCOCC2)o1,inactive,5.82,
Cc1ccc(S(=O)(=O)N2CCOC2CNC(=O)C(=O)NCCCN2CCOCC2)cc1 (stereo not given),,-5.14,inactive [at 0.369 µM]
Cc1ccc(C(=O)/C=C/N(C)C)o1,inactive,-4.62,
Cc1cccc(NC(=O)c2ccc([N+](=O)[O-])o2)c1,13 µM (active),3.29,
CCC/C(C)=N/NC(=O)c1ccccc1O,inactive,9.25,
Cc1cnc(C(=O)Nc2cccc(-c3nnc4n3CCCCC4)c2)cn1,inactive,3.24,
CCCCn1c(-c2cccc(C)c2)nc2cc3[nH]c(=O)c(C(C)C)nc3cc21,inactive,-25.6,
CCCN(C(=O)COC(=O)CCOc1ccccc1)c1c(N)n(Cc2ccccc2)c(=O)[nH]c1=O,14.6 µM (active),-10.8,
CCOC(=O)C1CCCCN1Cc1ccc(F)c(Br)c1 (stereo not given),inactive,-23.6,
COc1ccc([N+](=O)[O-])cc1NC(=O)CSCc1ccccc1,inactive,-5.97,
Cc1cccc(N2CC(C(=O)NCCC3=CCCCC3)CC2=O)c1C (stereo not given),inactive,,
Cn1c(=O)[nH]c(=O)c2c1nc(Br)n2C/C=N/NC(N)=S,inactive,-9.55,
COc1ccc(OC)c(/C=C/C(=O)N2CCN(S(=O)(=O)c3cc(C)ccc3C)CC2)c1,inactive,6.55,
O=C(CCl)N1c2ccccc2OCC1c1ccccc1 (stereo not given),inactive,-20.4,

Structure (SMILES),Potency,cell number change [%],outcome
Cc1ccc(S(=O)(=O)NCc2ccco2)cc1C,10.3 µM (active),-8.6,
COc1ccc(CNS(=O)(=O)c2ccc(-n3cnnn3)c(C)c2)cc1,18.4 µM (active),-1.28,
COc1ccc(CN(C)S(=O)(=O)c2nnc(NC(=O)c3cccc(F)c3)s2)cc1,inactive,,
COc1ccccc1CNS(=O)(=O)c1c(C)[nH]c(C)c1C(=O)N1CCCC1,inactive,,
COc1cc2c(cc1OC)n(CC(=O)NC1CCCCCC1)n1c(C)cc(=O)nc21,8.2 µM (active),-21.9,
Cc1cc(C)c2[nH]c3nc(SCC(=O)O)nnc3c2c1,inactive,15.4,
O=C(O)CC(NC(=O)c1ccco1)c1ccco1 (stereo not given),inactive,3.18,
COc1ccc(/C=N/NC(=O)Cn2nc([N+](=O)[O-])cc2C)c(OC)c1OC,inactive,15.6,
Cc1ccccc1NCN1C(=O)C2CCC(C)(C1=O)C2(C)C (stereo not given),inactive,-11.4,
Cc1nn(C)c(Cl)c1C(=O)NCC(=O)NCc1ccccc1,inactive,-13,
COCC(=O)Nc1nc(-c2ccc(-c3ccccc3)cc2)cs1,inactive,7.77,
Cc1csc(NC(=O)c2ccc(S(=O)(=O)N3CCCC3)cc2)n1,inactive,5.75,
CCCCn1c(CN2CCN(c3ccccc3)CC2)nc2c1c(=O)n(C)c(=O)n2C,20.6 µM (active),-29.7,
Cc1cc(-n2cnnn2)cc(C)c1S(=O)(=O)N(C)c1ccccc1,10.3 µM (active),1.61,
CCS(=O)(=O)N1Cc2ccccc2CC1C(=O)Nc1ccc(C)cc1 (stereo not given),inactive,,
Cc1ccccc1Nc1nnc(SCC(=O)Nc2ccccc2[N+](=O)[O-])s1,inactive,-4.61,
O=C(CCSc1ccccc1)Nc1ccccc1C(=O)N1CCCC1,inactive,-3.09,
C/C(=N\NC(=O)c1nn(C)c(C)c1Br)c1ccc(NC(=O)C2CCCC2)cc1,inactive,-25.5,
O=C(Nc1ccon1)c1cc2ccccc2oc1=O,inactive,11.7,
CN(CC(=O)NCc1ccc(F)cc1)S(=O)(=O)c1ccc2c(c1)c(=O)n(C)c(=O)n2C,inactive,,
Cc1ccc(OCC(=O)OCC(=O)Nc2sccc2C(N)=O)cc1C,inactive,-3.96,
Cc1ccc(CS(=O)Cc2ccc(C(=O)N3CCN(c4ccccc4)CC3)o2)cc1 (stereo not given),inactive,,
CCCN1CCC(=NNc2ccc(S(N)(=O)=O)cc2[N+](=O)[O-])CC1,inactive,-0.104,
COCCN(C(=O)CNC(=O)c1cccs1)C(C(=O)NC1CCCCC1)c1ccco1 (stereo not given),inactive,-12.2,
S=c1[nH]nc(-c2ccncc2)n1/N=C/c1cccc2ccccc12,inactive,15.5,

Structure (SMILES),Potency,cell number change [%],outcome
Nn1c(SCC(=O)Nc2ccc3c(c2)OCO3)nnc1-c1cccc(Cl)c1,inactive,0.909,
COc1ccc(CCNC(=O)CC2Nc3cc(C)c(C)cc3NC2=O)cc1OC (stereo not given),inactive,21.5,
COc1ccc(S(=O)(=O)NCC2CCCO2)cc1NC(=O)c1ccccc1F (stereo not given),25.9 µM (active),-5.13,
CN(C)S(=O)(=O)N1CCN(C(=O)c2ccccc2)CC1,23.1 µM (active),10.4,
Cc1cccc(COc2ccc(/C=N/NC(=O)c3nnn(-c4nonc4N)c3C)cc2)c1,inactive,11.5,
c1ccc(-c2cn(C[C@H]3CC[C@@H]([C@@H]4CC[C@H](Cn5cc(-c6ccccc6)nn5)O4)O3)nn2)cc1,inactive,-7.49,
COCCCn1c(C(=O)N2CC(C)OC(C)C2)cc2c(=O)n3cccc(C)c3nc21 (stereo not given),inactive,0.298,
CCN(CC)S(=O)(=O)c1ccc(C(=O)/C=C/c2ccc(-c3ccc([N+](=O)[O-])cc3)o2)cc1,inactive,6.91,
OC(CNCc1cccnc1)COc1ccc2ccccc2c1 (stereo not given),inactive,-3.7,
O=C1/C(=C/c2ccco2)CCC1C1CCCC1 (stereo not given),inactive,-18.8,
Cc1cc(C)nc(/N=C(\N)N2CCCCC2)n1,inactive,-8.98,
C=CCN(C(=O)c1csnn1)C(C(=O)NC1CCCC1)c1ccccc1F (stereo not given),inactive,-7.62,
Cn1c(=O)c2c(SCC(=O)N3CCOCC3)nc(-c3ccccc3Cl)nc2n(C)c1=O,inactive,-19.8,
CCOc1ccc(NC(=O)CSc2nc(=O)n(Cc3cccnc3)c3c2CCC3)cc1,,,inactive [at 0.0737 µM]
Cn1cnc2cc(OC(=O)c3ccccc3)ccc21,inactive,19.2,
CCOC(=O)c1c(-c2ccc(C)cc2)csc1NC(=O)/C(C#N)=C/c1ccc(O)c(OC)c1,23.1 µM (active),-27.7,
CCOC(=O)C1CCN(C(=O)c2cccc(N3C(=O)NC4CC3(C)Oc3ccc(C)cc34)c2)CC1 (stereo not given),inactive,,
O=C(CN1CCN(S(=O)(=O)c2ccccc2)CC1)NCCc1ccccc1,inactive,12.2,
COc1ccc(N(C(C)C(=O)NC2CCCCCC2)S(C)(=O)=O)cc1 (stereo not given),5.17 µM (active),22.1,
CCCn1c(SCC(=O)Nc2nnc(C)s2)nnc1-c1ccoc1C,inactive,-14,
COc1ccc(/C=C(\NC(=O)c2ccc(OC)cc2)C(=O)Nc2ccc(C(=O)O)cc2)cc1,inactive,11.1,
O=C(NCS(=O)(=O)c1ccccc1)c1ccccc1,23.1 µM (active),0.335,
COc1ccc(-c2nc3c(n2O)CCC/C3=N\O)cc1,4.61 µM (active),4.07,
CSc1cccc(NC(=O)CCCn2c(=O)c3cccn3c3cccnc32)c1,18.4 µM (active),-18.8,
CSc1ccc(S(=O)(=O)NC2CC2)cc1,inactive,1.23,

Structure (SMILES),Potency,cell number change [%],outcome
O=C(N/N=C/c1cccc2ccccc12)c1ccncc1,inactive,0.153,
CC(Oc1ccc(C(=O)c2ccccc2)cc1)C(=O)N1CCOCC1 (stereo not given),inactive,,
CCCOc1ccc(N2C(=O)CC(N3CCN(c4ccc([N+](=O)[O-])cc4)CC3)C2=O)cc1 (stereo not given),2.31 µM (active),5.5,
O=C(CCN1CCN(C(=O)c2ccccc2)CC1)c1ccc(Br)cc1,inactive,16,
COc1ccccc1NC(=O)N1CCCC1C(=O)NCc1ccccc1 (stereo not given),inactive,-7.89,
O=S(=O)(Nc1ccc(N2CCCCC2)cc1)c1ccccc1F,inactive,-15.7,
COc1cccc2c1cc1c(=O)n(CC(=O)NC3CCCCC3)nc(C)n12,inactive,-12.9,
COc1cccc(/C=C2\SC(=S)N(CCCC(=O)N3CCCC3)C2=O)c1,inactive,19.2,
COc1ccc(OC)c(CCNC(=O)Cn2cccc2C(=O)c2ccccc2C)c1,inactive,3.16,
CCN(C(=O)CN1C(=O)/C(=C/c2ccccc2)SC1=S)C1CCS(=O)(=O)C1 (stereo not given),inactive,-6.26,
CC(=O)n1cc([C@@H]2C=C(C(=O)NCc3ccccc3)O[C@H](OCCCCO)C2)c2ccccc21,inactive,-1.9,
CCC(C)c1ccc(NC(=O)Nc2cnccn2)cc1 (stereo not given),inactive,13.7,
O=C(NN1CCOCC1)c1cc(-c2ccc(Br)s2)nc2ccccc12,inactive,18.5,
CC(C)C(=O)Nc1ccccc1-c1nc2ccccc2[nH]c1=O,inactive,-27.6,
CCN1C(=O)/C(=C2\SC(N3CCCCC3)=NC2=O)c2ccccc21,inactive,-29.3,
O=C(O)CCC(=O)Nc1ccc(S(=O)(=O)c2ccc(NC(=O)CCC(=O)O)cc2)cc1,inactive,14.2,
NC(=NC(=O)c1ccc(OCC(F)(F)F)nc1)c1ccc(Cl)cc1,inactive,-16.5,
COCCn1ccc2c(OCC(=O)NCc3ccccc3)cccc2c1=O,inactive,-6.52,
CC1CN(Cc2cc(=O)oc3cc(O)c(Cl)cc23)CC(C)O1 (stereo not given),1.64 µM (active),-11.3,
CCN1CCN(C(c2cccnc2)c2c(NC(=O)c3ccco3)sc(C)c2C)CC1 (stereo not given),8.2 µM (active),-4.13,
Fc1cccc(COc2ccccc2CNc2ccccc2)c1,inactive,-10,
COc1cc(OC)c2ccc(=O)oc2c1C(CCN1CCCC1)c1ccc(N(C)C)cc1 (stereo not given),inactive,0.759,
